# Assay results reported in PubChem BioAssay (Tox21).
# Results filed as inconclusive are left out. Where a call stands in place of a potency, no number is given. Calls of active or inactive are those of the source. The call rests on the fitted dose curve.
# Molecular target: Beta-2 adrenergic receptor (Homo sapiens) (UniProt P07550)
# Test: Adrenergic beta2 receptor (ADRB2) small molecule agonists, cell-based qHTS assay (AID 1963593)
# Settings: CHO-ADRB2 cells, cAMP HTRF, 30 min; series mostly up to 92.4 µM
# Excerpt: National Center for Advancing Translational Sciences [NCATS]
# Division of Preclinical Innovation [DPI]
# U.S. Environmental Protection Agency [EPA]
# National Institutes of Environmental Health Sciences [NIEHS]
# National Toxicology Program [NTP]
# U.S. Food and Drug Administration [FDA]
# Beta adrenergic receptors (Beta-ARs) belong to the G-protein coupled receptor (GPCR) superfamily, includes three subtypes - beta1, beta2, and beta3. Beta1-AR is the predominant receptor subtype expressed in the heart, and beta2-AR is expressed in the kidney, lung, blood vessel and in the heart, and beta3 is found in the adipocytes. Beta1 and 2 ARs couple to Gs protein and elevate cyclic adenosine mono phosphate (cAMP), which activates protein kinase A and leads to the downstream signaling responsible for the physiological actions. Beta-AR agonists or antagonists are the most prescribed therapeutic agents for heart failure and asthma, and these were one of the first target receptors for the rational drug design. Tox21 10K compound library was screened using the cAMP-Gs dynamic assay (Cisbio Bioassays, Shelton, CT) to identify agonists/antagonists of the Gs-coupled human adrenergic, beta2 receptor (ADRB2) in the CHO-ADRB2 cell line (Codex BioSolutions, Inc. Gaithersburg, MD), which stably over-expresses ADRB2. The principle of cAMP-Gs dynamic assay is based on HTRF technology, which facilitates the fluorescence resonance energy transfer (FRET) between donor Europium cryptate and acceptor d2-labeled cAMP. The cAMP generated within cells competes with the red acceptor, d2-labled cAMP, for binding to the monoclonal anti-cAMP-cryptate (Europium donor). An increase in intracellular cAMP leads to the disruption of FRET signal, and the signal is inversely proportional to the cAMP concentration. Isoproterenol HCl (Sigma-Aldrich, St. Louis, MO) was used as a positive control in the screening.
# Tox21 Assay Protocol Summary:
# CHO-ADRB2 cells were dispensed at 1,000/well in 4uL assay medium into white/solid 1536-well plates (Greiner Bio-One North America Inc., Monroe, NC) using a Multidrop Combi dispenser (ThermoFisher Scientific, Waltham, MA). The assay plates were incubated at 37C and 5% CO2 for an overnight (18-20hr). Then positive control and test compounds dissolved in DMSO were transferred to the assay plates at 23nL using a Pintool station (Wako, San Diego, CA). Following the compound and positive control transfer, 1uL stimulation mix containing 100uM IBMX and 25uM Ro-20-1724 was added to each well of the assay plates using BioRAPTR Flying Reagent Dispenser (FRD, Beckman Coulter, Brea, CA). The assay plates were incubated at room temperature for 0.5hr. Then 2.5ul each d2-labled cAMP and anti-cAMP-cryptate solutions were added separately to each well of the assay plates using an FRD and the assay plates were incubated at room temperature for 1hr.
# Beta-2 adrenergic receptor (Homo sapiens), sequence (P07550 whole entry, looked up): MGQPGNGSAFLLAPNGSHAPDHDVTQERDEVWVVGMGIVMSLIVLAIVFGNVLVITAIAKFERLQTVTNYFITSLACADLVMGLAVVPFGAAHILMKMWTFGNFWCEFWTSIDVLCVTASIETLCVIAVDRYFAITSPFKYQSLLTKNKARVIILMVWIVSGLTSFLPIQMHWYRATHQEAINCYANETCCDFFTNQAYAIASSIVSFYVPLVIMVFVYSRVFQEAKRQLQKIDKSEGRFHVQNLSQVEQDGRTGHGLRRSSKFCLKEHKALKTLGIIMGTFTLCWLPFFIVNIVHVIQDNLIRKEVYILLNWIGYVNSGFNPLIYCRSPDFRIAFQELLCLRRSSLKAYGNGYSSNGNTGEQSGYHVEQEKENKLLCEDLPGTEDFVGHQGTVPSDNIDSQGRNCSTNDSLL
row,SMILES,Potency
1,CC(C)(O)C(=O)O,inactive
2,C=CCc1cc(OC)c(O)c(C(=O)NCCO)c1,inactive
3,CCCCCCC1(C)CCC(=O)O1 (stereo not given),inactive
4,CC1CCC(C(C)C)C(O)C1 (stereo not given),inactive
5,CC(C)CC(O)CC(C)C,inactive
6,O=C1c2ccccc2CCc2ccccc21,inactive
7,CCCCOC(O)CC (stereo not given),inactive
8,C=C(C)C(=O)NCCCN(C)C,inactive
9,COc1ccc2cc1Oc1cc3c(cc1OC)CC[N+](C)(C)[C@H]3Cc1ccc(cc1)Oc1c(OC)c(OC)cc3c1[C@@H](C2)[N+](C)(C)CC3,inactive
10,C=C(C)C(=O)OCCC(F)(F)C(F)(F)C(F)(F)C(F)(F)C(F)(F)C(F)(F)F,inactive
11,CCC(C)CO (stereo not given),inactive
12,CO[C@@]1(NC(=O)CSC[C@@H](N)C(=O)O)C(=O)N2C(C(=O)O)=C(CSc3nnnn3C)CS[C@@H]21,inactive
13,CCCCCCCCCCCCCCCCCCOCC(O)CO (stereo not given),inactive
14,O=C(O)[C@@H]1[C@H]2C[C@H]3c4[nH]c5ccccc5c4CCN3C[C@@H]2CC[C@@H]1O,inactive
15,CN1[C@@H]2CC[C@H]1CC(NC(=O)n1c(=O)[nH]c3ccccc31)C2 (stereo not given in full),inactive
16,Cc1cc(C)cc(N)c1,inactive
17,Cc1cccc(C)c1NC(=O)CN1CCCCCC1,inactive
18,CC(C(=O)O)c1cccc(C(=O)c2ccccc2)c1 (stereo not given),inactive
19,CC(O)CNCC(C)O (stereo not given),inactive
20,C=CC(=O)OCCCCCC,inactive

row,SMILES,Potency
1,O=S(=O)(O)c1cccc2c(S(=O)(=O)O)cccc12,inactive
2,c1coc(CNc2ncnc3nc[nH]c23)c1,inactive
3,CC(C)c1cccc(C(C)C)c1N,inactive
4,NC(=O)NNC(N)=O,inactive
5,COc1ccc2cc(C=O)ccc2c1,inactive
6,NNS(=O)(=O)c1ccc(Oc2ccc(S(=O)(=O)NN)cc2)cc1,inactive
7,O=C[C@H](O)[C@H](O)[C@H](O)CO,inactive
8,COC(/C=C(\C)CCC=C(C)C)OC,inactive
9,CCCCCC(=O)O[C@]1(C(C)=O)CC[C@H]2[C@@H]3CCC4=CC(=O)CC[C@]4(C)[C@H]3CC[C@@]21C,inactive
10,CCNc1cc(O)ccc1C,inactive
11,CC1=CC[C@@]23C[C@@H]1C(C)(C)[C@@H]2CC[C@H]3C,inactive
12,C=CCOC(=O)CCCCCC,inactive
13,c1ccc2c(c1)CCc1ccccc1N2,inactive
14,COc1ccc(N)c(C)c1,inactive
15,CC1=CC[C@H](CC=O)C1(C)C,inactive
16,O=C(O)[C@H](O)[C@@H](O)[C@H](O[C@@H]1O[C@H](CO)[C@H](O)[C@H](O)[C@H]1O)[C@H](O)CO,inactive
17,O=C1Cc2cc(Cl)ccc2N1,inactive
18,NCC1CCCC(CN)C1 (stereo not given),inactive
19,CCCO,inactive
20,CC(C)Nc1ccccc1,inactive
